sPLA2-III inh = Blocks human group III sPLA2 activity; QFRET BODIPY PC-A2 liposome hydrolysis, fluorescence; inhibition, % at 12.2 µM; actives 0.56% (n = 370,000); AID 743126;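 active = inhibition above mean plus 3 SD of compounds lying within the high and low control bounds, cut at about 19% in these data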;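 note: 0% = median of test compound wells and 100% = no enzyme DMSO wells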
Target sequence (Q9NZ20 whole entry, looked up): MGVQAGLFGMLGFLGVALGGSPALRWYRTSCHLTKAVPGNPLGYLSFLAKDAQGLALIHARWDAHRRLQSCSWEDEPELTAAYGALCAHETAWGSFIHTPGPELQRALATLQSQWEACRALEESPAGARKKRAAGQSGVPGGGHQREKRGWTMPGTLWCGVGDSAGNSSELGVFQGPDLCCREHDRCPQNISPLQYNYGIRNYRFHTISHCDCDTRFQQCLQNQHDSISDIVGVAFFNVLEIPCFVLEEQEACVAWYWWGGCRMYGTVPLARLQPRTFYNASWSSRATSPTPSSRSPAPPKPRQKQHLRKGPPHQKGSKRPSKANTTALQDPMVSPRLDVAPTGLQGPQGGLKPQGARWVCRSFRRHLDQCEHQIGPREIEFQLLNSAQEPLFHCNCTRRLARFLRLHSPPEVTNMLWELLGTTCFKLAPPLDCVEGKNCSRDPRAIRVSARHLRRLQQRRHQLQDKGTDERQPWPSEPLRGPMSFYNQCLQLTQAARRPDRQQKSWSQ
CendR NRP1 mod = modulators of CendR peptide binding to human neuropilin-1 | O14786 | FAM-RPARPAR peptide binding to NRP-1, fluorescence polarization | inhibition, % at 25 µM | actives 0.85% (n = 360,000) | AID 602438;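 active = inhibition or corrected inhibition above about 18%, plus a signal ratio from 0.5 to 1.5, limit read from the data, passing the limit was not always enough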
proKLK7 act = activates the human kallikrein-7 zymogen; activation, % at 7 µM; purified proKLK7, EDANS-DABCYL substrate fluorescence; 100% is mature enzyme control, 0% vehicle; actives 0.9% (n = 370,000);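 active = activation above the mean of all tested compounds plus 3 SD, computed per campaign excluding outliers beyond control limits, cut at about 13% in these data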
ADAM10 inh = inhibits human ADAM10 | inhibition, % at 7 µM | recombinant ADAM10, EDANS/DABCYL FRET peptide cleavage, 3 h | actives 0.62% (n = 370,000);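 active = inhibition above a per-campaign cutoff equal to the mean of compounds falling between control-based bounds plus 3 SD, cut at about 20% in these data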;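 note: 0% = DMSO wells while the 100% control is not disclosed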
ADAM17 inh = ADAM17 inhibition, QFRET primary screen | AID 720648 | inhibition, % at 6.95 µM | recombinant ADAM17, EDANS/DABCYL FRET peptide cleavage | actives 0.83% (n = 370,000) | P78536;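 active = inhibition above the mean of compounds lying between control limits plus 3 SD, set per campaign, cut at about 8.5% in these data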;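 note: 0% = DMSO-only wells as the low control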
ADAM10 confirm = confirmation of inhibitors of human ADAM10 | shares compounds with ADAM10 inh | actives 1% (n = 2,100) | ADAM10 QFRET peptide cleavage, EDANS fluorescence | inhibition, % at 6.95 µM;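 active = inhibition above about 20% chosen separately for each screening run, limit read from the data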;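 note: 0% = DMSO wells and 100% = marimastat wells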
ADAM17 counter = counter-screen for ADAM10 exosite inhibitors: inhibitors of human ADAM17. shares compounds with ADAM10 inh. ADAM17 QFRET peptide cleavage, EDANS fluorescence. inhibition, % at 6.95 µM. actives 0.5% (n = 2,100). AID 743214;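 active = mean triplicate inhibition above the solvent-only control wells' mean plus 3 SD, cut at about 12% in these data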;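 note: 0% = DMSO wells and 100% = marimastat wells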
Active calls of the source: *; nt = no result shown. In the library only some 3.4% were active in any assay of this set; here they are far more common.

SMILES	sPLA2-III inh	CendR NRP1 mod	proKLK7 act	ADAM10 inh	ADAM17 inh	ADAM10 confirm	ADAM17 counter
Cc1ccc(-c2cccc3[nH]cc(C)c23)s1	-5.6	nt	-1.6	-36.8	-8.6	nt	nt
O=C(COC(=O)c1c2c(nc3ccccc13)CCCC2)Nc1ccc2c(c1)OCO2	-9.1	2.8	-0.6	23.9*	8.0	3.5	0.8
COc1cccc(C(O)c2nc(-c3ccccc3C)cs2)c1 (stereo not given)	-11.8	-7.7	-0.8	19.8*	7.7	1.3	-0.2
CCOC(=O)c1ccc(NC(=O)Nc2ccc(OC)c(OC)c2)cc1	-15.4	7.5	-0.5	2.5	1.8	nt	nt
NC(=O)c1oc2ccccc2c1NC(=O)c1ccc(F)cc1	-7.1	12.1	-0.3	0.7	2.0	nt	nt
Cc1ccc(NC(=O)CN2CCN(c3nc(-c4ccccc4)cs3)CC2)cc1C	-4.5	nt	0.7	22.1*	7.3	7.2	2.4
CCc1c(C(=O)NNC(=S)Nc2ccc(S(=O)(=O)Nc3ncccn3)cc2)csc1C	-1.1	-10.5	0.1	23.0*	8.0	1.0	-0.1
O=S(=O)(c1cccc(-c2nnc(SCc3ccc(Cl)cc3)o2)c1)N1CCCCC1	8.4	1.6	0.1	-6.9	-3.2	nt	nt
C[C@H](O)[C@@H]1CN2CCc3ccc(-c4ccc5c(c4)OCO5)cc3[C@@H]2C[C@@H]1N(C)CC1CCCCC1	-4.2	nt	0.7	-4.9	-1.9	nt	nt
CCOC(=O)C1CCN(C(=O)Cn2cc(C(=O)c3ccco3)c3ccccc32)CC1	4.1	12.3	-0.2	63.9*	-4.2	4.5	2.4
COc1ccc(N(C(=O)CNC(=O)c2ccco2)C(C(=O)NC2CCCC2)c2ccco2)cc1 (stereo not given)	-3.5	-1.7	-0.9	-6.3	-1.0	nt	nt
COC(=O)C(NC(=O)CCC(=O)NC(C(=O)OC)c1ccccc1)c1ccccc1 (stereo not given)	3.4	-0.6	0.1	3.4	2.4	nt	nt
C[C@@H]1[C@@H](O)C[C@@]2(C[C@H](O)c3cc(Cl)cc(Cl)c3O2)O[C@H]1c1ccccc1Cl	-21.3	nt	0.7	25.8*	6.3	4.8	1.7
Fc1cccc(F)c1Cn1ccc2ccc(-c3ccc4ccn(Cc5c(F)cccc5F)c4c3)cc21	4.9	nt	-1.0	0.6	-2.2	nt	nt
O=C(Nc1ccc2[nH]c(=S)sc2c1)Nc1ccccc1F	-4.7	1.4	0.0	23.7*	-2.6	6.2	2.2
C=C[C@@H]1c2ccccc2N(S(=O)(=O)c2ccc(C)cc2)[C@H](c2ccc(OC(C)=O)cc2)C1(C#N)C#N	-2.0	6.1	-0.1	23.1*	6.2	2.8	2.0
CCOC(=O)c1[nH]c(C)c(C(=O)NCc2ccc(OC)cc2)c1C	3.4	-6.3	-0.1	68.5*	-1.8	0.0	0.1
Cc1cccc(N=Nc2c(C)nn(-c3ccccc3)c2N)c1C	13.0	-2.2	0.1	23.1*	5.9	7.1	2.8
CC(Oc1ccccc1Cl)C(=O)Nc1ccc(S(=O)(=O)Nc2nccs2)cc1 (stereo not given)	-42.4	-7.8	-0.1	51.1*	-36.4	-0.2	0.0
CCOC(=O)Cc1csc(NC(=O)CSc2ncnc3c2cnn3-c2ccccc2Cl)n1	-19.0	21.3*	0.6	25.7*	8.2	1.3	1.5
O=C(Nc1ccc(F)cc1)N[C@@H]1C[C@@H]2O[C@H](CO)CC[C@@H]2O[C@@H]1CCc1ccc(C2=CCCC2)cc1	-18.7	nt	1.1	6.0	6.6	nt	nt
C=CCN(CC#Cc1ccccc1)CC=C	1.1	nt	0.7	-0.8	0.3	nt	nt
COc1cccc(CNn2c(-c3cccc(C)c3)nc3ccccc3c2=O)c1	-3.6	-9.2	-0.4	26.8*	8.3	0.2	0.7
CCCCCCCOc1ccc(C2(C)NC(=O)NC2=O)cc1 (stereo not given)	-14.3	5.8	-0.5	21.0*	5.3	0.4	0.6
COc1ccccc1NC(=O)CN(c1ccc(C23CC4CC(CC(C4)C2)C3)cc1)S(C)(=O)=O	-18.8	-5.5	0.5	21.8*	3.6	16.1	4.7
SMILES	sPLA2-III inh	CendR NRP1 mod	proKLK7 act	ADAM10 inh	ADAM17 inh	ADAM10 confirm	ADAM17 counter
N[C@H](C(=O)N1CCC[C@@H]1C(=O)N1CCC2CCN(S(=O)(=O)c3ccccc3)CC21)c1ccccc1 (stereo not given in full)	13.8	nt	0.4	-5.2	0.5	nt	nt
Cc1cc(=O)c2c(ccc3c(=O)cc(C)[nH]c32)[nH]1	-0.1	nt	1.7	-46.4	-14.7	nt	nt
COC(=O)CSc1nnc(-c2ccc(OC)c(OC)c2)o1	0.2	-1.2	-0.4	4.8	-0.3	nt	nt
NS(=O)(=O)c1ccc(CCNC(=O)c2cc(-c3cc(Cl)ccc3O)n[nH]2)cc1	-19.1	-2.1	0.1	23.4*	1.5	2.0	1.8
O=C(NCc1ccccc1)OC1CCC12CCC(c1ccccc1)CC2 (stereo not given)	-6.2	nt	nt	6.6	0.5	nt	nt
Cc1cc(Br)c2c(c1)/C(=C/C(=O)c1cccs1)C(=O)N2	4.6	5.3	-0.3	20.1*	1.3	1.0	-0.4
CCOc1ccc(Cl)cc1S(=O)(=O)N1CCN(c2ccc(F)cc2)CC1	-12.0	3.2	-0.1	10.5	5.9	nt	nt
COc1cc2c(cc1OC)C1Cc3ccc(OC)c(OC)c3CN1CC2 (stereo not given)	3.2	1.5	-0.5	16.4	2.2	nt	nt
CCOc1ccc(NC(=O)CN(C)C(=O)CSCc2ccc(C)cc2)cc1OCC	-3.7	2.2	0.1	1.1	-1.3	nt	nt
CC1(OC(=O)CCc2ccccc2)C(=O)C=C2C=C(c3ccc(C#N)cc3)N(CC3CC3)C=C2C1=O (stereo not given)	-0.2	17.5	-0.1	-75.4	-21.0	nt	nt
Cc1[nH]nc2c1C(c1ccccc1)N(Cc1ccccc1)C2=O (stereo not given)	-8.7	nt	0.4	0.0	0.8	nt	nt
Cc1ccc(C2=NS(=O)(=O)N(C)C(C(=O)NC3CCCC3)=C2)cc1	1.3	-2.9	0.3	-12.6	-3.6	nt	nt
O=C(NNc1ccccc1)C(=O)NNS(=O)(=O)c1ccc(CCCl)cc1	4.9	-4.5	-0.4	35.0*	10.6*	13.3	0.9
COC(=O)c1cc2c(c3c4cc(F)ccc4n(S(=O)(=O)c4ccc(C)cc4)c13)C(=O)N(Cc1ccc(C(F)(F)F)cc1)C2	-1.2	nt	1.0	-3.5	-2.0	nt	nt
COc1ccc(OC)c(S(=O)(=O)N2CCCCC2C(=O)N2CCN(Cc3ccc(F)cc3)CC2)c1 (stereo not given)	-8.6	nt	0.0	-3.9	2.4	nt	nt
CCOC(=O)c1ccc(NC(=O)CSc2nnc(-c3cc(-c4ccccc4)n[nH]3)n2N)cc1	4.8	nt	-0.1	-7.3	2.9	nt	nt
O=C(/C=C/c1ccccc1)NC(NC(=S)Nc1cccc(O)c1)C(Cl)(Cl)Cl (stereo not given)	-20.1	-13.1	-0.1	21.5*	5.6	7.7	1.8
CCCCNC(=S)N1CCN(Cc2ccc3c(c2)OCO3)CC1	6.0	-5.8	0.1	-5.4	-2.4	nt	nt

Screens (PubChem BioAssay)
